Test results taken from the supplement of paper PMC10646978.
± gives the standard deviation.

Assays:
Conditions in all cases: modulator concentration 10 µM
[1] = tested on: RAW-Dual (murine macrophage reporter line); experiment: NF-kB reporter (SEAP) activity fold change vs agonist alone; higher = enhanced NF-kB activity
Summary of the method: (§1)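 In 384-well plates holding 50 000 RAW-Dual murine macrophage reporter cells per well, compound at 10 μM final was pre-incubated for 1 hour at 37 °C, after which a PRR agonist was added overnight. Supernatant SEAP read with QUANTI-Blue at 620 nm absorbance reported NF-κB, and Lucia luciferase read with QUANTI-Luc luminescence reported IRF. Fold change values come from dividing each reporter signal by the mean of agonist-only control wells on the same plate, averaged over replicate plates with propagated errors.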

[2] = tested on: RAW-Dual (murine macrophage reporter line); experiment: IRF reporter (Lucia luciferase) activity fold change vs agonist alone; higher = enhanced IRF activity
Summary of the method: as §1

[3] = tested on: RAW-Dual (murine macrophage reporter line); experiment: viability score (confluency relative to resting cells, overnight) (fraction); higher = more viable, active = viable (0.7 or more)
Summary of the method: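 RAW-Dual macrophages in 384-well plates were incubated overnight with compound, final concentration 10 μM. Confluency images from IncuCyte were processed in IncuCyte software into two masks covering all imaged wells. The viability score is each well's confluency relative to resting cells, and a compound met the cutoff when both masks exceeded 70% of resting cells.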

[4] = agonist: CpG ODN 1826 0.5 ug/mL

SMILES | NF-kB reporter [1, 4] | NF-kB reporter ([1]; agonist: LPS 0.1 ug/mL) | NF-kB reporter ([1]; agonist: MPLA […]) | IRF reporter ([2]; agonist: 3'3'-cGAMP 10 ug/mL) | IRF reporter ([2]; agonist: LPS 0.1 ug/mL) | IRF reporter ([2]; agonist: MPLA […]) | viability score [3]
Cc1ccc(C(=O)NC(=Cc2cccc3ccccc23)C(=O)N2CCCC2)cc1 | 0.957 ± 0.075 | 1.03 ± 0.067 | 0.974 ± 0.086 | 0.966 ± 0.042 | 1.31 ± 0.23 | 1.15 ± 0.22 | 1.01 (active)
COc1ccc(S(=O)(=O)N(CC(=O)Nc2ccccc2Br)c2ccc(C)cc2)cc1OC | 0.735 ± 0.067 | 0.773 ± 0.076 | 0.864 ± 0.041 | 0.858 ± 0.086 | 1.04 ± 0.11 | 1.1 ± 0.17 | 1 (active)
Cc1ccc(COc2cccc(C=C3SC(=S)NC3=O)c2)cc1 | 0.611 ± 0.06 | 0.803 ± 0.13 | 0.992 ± 0.088 | 0.793 ± 0.08 | 1.18 ± 0.069 | 1.3 ± 0.11 | 1.02 (active)
CNS(=O)(=O)C[C@H]1CC[C@H](N(C)c2ncnc3[nH]ccc23)CC1.O=C(O)/C=C\C(=O)O | 0.179 ± 0.044 | 0.0999 ± 0.005 | 0.414 ± 0.033 | 0.0771 ± 0.0033 | 0.269 ± 0.029 | 0.376 ± 0.056 | 0.997 (active)
CCn1c(=O)c(-c2ccn[nH]2)cc2c(C)nc(N)nc21 | 0.877 ± 0.054 | 1.01 ± 0.093 | 1.17 ± 0.065 | 1.01 ± 0.048 | 1.33 ± 0.23 | 1.45 ± 0.53 | 1 (active)
[O-][n+]1cccc(CO)c1 | 1.58 ± 0.067 | 1.96 ± 0.16 | 3.03 ± 0.16 | 1.14 ± 0.054 | 1 ± 0.19 | 1.4 ± 0.42 | 0.987 (active)
COc1ccc(N(CC(=O)N2CCc3ccccc3C2)S(C)(=O)=O)cc1Cl | 1.18 ± 0.12 | 1.05 ± 0.077 | 0.987 ± 0.059 | 1.06 ± 0.033 | 1.52 ± 0.12 | 1.11 ± 0.13 | 1.01 (active)
Cc1ccccc1C(=O)Nc1ccc(C(=O)N2CCCC(O)c3cc(Cl)ccc32)c(C)c1 (stereo not drawn) | 1.02 ± 0.2 | 1.09 ± 0.15 | 0.92 ± 0.056 | 0.601 ± 0.019 | 1.04 ± 0.29 | 1.07 ± 0.13 | 0.998 (active)
CO[C@@]12[C@H](COC(N)=O)C3=C(C(=O)C(C)=C(N)C3=O)N1C[C@@H]1N[C@@H]12 | 2.4 ± 0.14 | 1.47 ± 0.1 | 2.16 ± 0.18 | 1.21 ± 0.069 | 1.42 ± 0.099 | 1.24 ± 0.24 | 0.644 (inactive)
CCCC1=NN2C(=N)C(=Cc3cccc(OCc4ccccc4F)c3)C(=O)N=C2S1 | 0.983 ± 0.12 | 0.999 ± 0.1 | 0.972 ± 0.061 | 0.964 ± 0.064 | 1.6 ± 0.16 | 1.17 ± 0.097 | 1.01 (active)
CC12CC3CC(C)(C1)CC(N)(C3)C2 [Prestw-978] | 0.916 ± 0.073 | 0.95 ± 0.092 | 0.996 ± 0.095 | 1.26 ± 0.045 | 0.925 ± 0.078 | 0.844 ± 0.17 | 0.979 (active)
Cc1occc1C(=O)Nc1ccc(F)c(F)c1 | 1.07 ± 0.12 | 0.998 ± 0.16 | 1.11 ± 0.055 | 0.704 ± 0.042 | 1.07 ± 0.081 | 1.46 ± 0.14 | 0.927 (active)
CCOC(=O)C1=C(C)NC(C)=C(C(=O)OCC)C1c1ccc(Cl)c(Cl)c1 | 0.693 ± 0.23 | 0.996 ± 0.078 | 0.832 ± 0.079 | 1.05 ± 0.045 | 1.19 ± 0.19 | 1.37 ± 0.29 | 0.998 (active)
COC(=O)C1=CN(CC2CCCO2)C=C(C(=O)OC)C1c1ccccc1Cl (stereo not drawn) | 1.67 ± 0.13 | 1.21 ± 0.069 | 2.32 ± 0.14 | 0.796 ± 0.051 | 0.845 ± 0.066 | 0.686 ± 0.043 | 0.982 (active)
COCCOC(=O)C1=C(C)NC(C)=C(C(=O)OC(C)C)C1c1cccc([N+](=O)[O-])c1 (stereo not drawn) | 0.837 ± 0.07 | 1.05 ± 0.064 | 0.88 ± 0.076 | 1.11 ± 0.037 | 1.31 ± 0.18 | 1.11 ± 0.13 | 0.979 (active)
O=C(CSC1CC(=O)N(c2ccc(C(=O)O)cc2)C1=O)Nc1ccc(F)cc1 (stereo not drawn) | 0.998 ± 0.081 | 0.967 ± 0.14 | 1.52 ± 0.53 | 0.578 ± 0.021 | 1.25 ± 0.15 | 1.38 ± 0.22 | 1.01 (active)
Cc1ccc(Nc2nc(Cl)nc(Nc3ccc(C(C)C)cc3)n2)cc1 | 0.851 ± 0.067 | 1.06 ± 0.078 | 1.19 ± 0.13 | 0.828 ± 0.045 | 1.1 ± 0.19 | 1.33 ± 0.32 | 1.03 (active)
C#CC1(O)CCC2C3CCC4=Cc5oncc5CC4(C)C3CCC21C (stereo not drawn) | 1.26 ± 0.31 | 1.27 ± 0.094 | 1.2 ± 0.082 | 0.787 ± 0.046 | 1.35 ± 0.2 | 1.56 ± 0.15 | 0.958 (active)
COc1ccc(C)c2sc(=NC(=O)c3ccccc3)n(C)c12 | 1.16 ± 0.11 | 1.17 ± 0.06 | 2.25 ± 0.073 | 0.904 ± 0.05 | 0.969 ± 0.15 | 2.01 ± 0.31 | 0.99 (active)
Cc1ccc(C=CC(=O)O)cc1S(=O)(=O)NCCO | 1.04 ± 0.2 | 0.884 ± 0.075 | 1.05 ± 0.095 | 0.988 ± 0.077 | 1.16 ± 0.2 | 0.979 ± 0.32 | 0.984 (active)
O=C(NNC(=O)c1sc2cc(F)ccc2c1Cl)Nc1ccc(Cl)cc1 | 1.02 ± 0.081 | 0.995 ± 0.086 | 1.05 ± 0.053 | 0.926 ± 0.15 | 1.02 ± 0.048 | 1.12 ± 0.091 | 1 (active)
CC(=O)Oc1ccccc1C(=O)O | 1.01 ± 0.085 | 1.05 ± 0.079 | 0.959 ± 0.048 | 1.02 ± 0.068 | 0.964 ± 0.044 | 0.884 ± 0.11 | 0.998 (active)
O=S(=O)(Cc1cccc(Cl)c1)N1C2CCC1CC(Oc1cccnc1)C2 (stereo not drawn) | 1.07 ± 0.064 | 1.13 ± 0.1 | 1.08 ± 0.039 | 0.96 ± 0.064 | 1.12 ± 0.063 | 1.2 ± 0.12 | 1 (active)
COC(=O)C1=C(C)NC(C)=C(C(=O)OCCN2CCN(C(c3ccccc3)c3ccccc3)CC2)C1c1cccc([N+](=O)[O-])c1.Cl.Cl (stereo not drawn) | 0.241 ± 0.082 | 0.588 ± 0.22 | 0.799 ± 0.051 | 0.132 ± 0.008 | 0.888 ± 0.27 | 1.32 ± 0.18 | 0.975 (active)
